Experimental data as given in the supplement of paper PMC4466140.

target: SpBzz1-D2; experiment: SPOT peptide array binding signal intensity (averaged, normalized) (arbitrary units (background-subtracted, floor 0; scale differs between SH3 domains)); higher = stronger binding of the SH3 domain to the peptide
Method in brief: (§1)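 The binding signal is the normalized, background-subtracted spot intensity averaged over replicates; its arbitrary units differ between domains. It was obtained by incubating 10 μg/ml GST-fused SH3 domains from four yeast species overnight at 4°C in TBS-based blocking buffer on cellulose membranes with synthetic 15-mer peptides, cysteines replaced by serines, then detecting with anti-GST antibody, HRP anti-mouse secondary and luminol.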

Row | Binder | SPOT peptide array binding signal intensity
1 | PSRRDSLSIPRAVDA | 1.5

target: SpCyk3; experiment: as above
Method in brief: as §1

Row | Binder | SPOT peptide array binding signal intensity
2 | PSRRDSLSIPRAVDA | 3.5

target: SpHof1; experiment: as above
Method in brief: as §1

Row | Binder | SPOT peptide array binding signal intensity
3 | PSRRDSLSIPRAVDA | 1.25

target: SpHof1-2; experiment: as above
Method in brief: as §1

Row | Binder | SPOT peptide array binding signal intensity
4 | PSRRDSLSIPRAVDA | 0.5

target: SpHof1-3; experiment: as above
Method in brief: as §1

Row | Binder | SPOT peptide array binding signal intensity
5 | PSRRDSLSIPRAVDA | 1

target: SpHse1; experiment: as above
Method in brief: as §1

Row | Binder | SPOT peptide array binding signal intensity
6 | PSRRDSLSIPRAVDA | 21.2

target: SpLsb1; experiment: as above
Method in brief: as §1

Row | Binder | SPOT peptide array binding signal intensity
7 | PSRRDSLSIPRAVDA | ≤ 0

target: SpLsb4; experiment: as above
Method in brief: as §1

Row | Binder | SPOT peptide array binding signal intensity
8 | PSRRDSLSIPRAVDA | ≤ 0

target: SpMyo1; experiment: as above
Method in brief: as §1

Row | Binder | SPOT peptide array binding signal intensity
9 | PSRRDSLSIPRAVDA | ≤ 0

target: SpNbp2; experiment: as above
Method in brief: as §1

Row | Binder | SPOT peptide array binding signal intensity
10 | PSRRDSLSIPRAVDA | ≤ 0

target: SpPex13; experiment: as above
Method in brief: as §1

Row | Binder | SPOT peptide array binding signal intensity
11 | PSRRDSLSIPRAVDA | ≤ 0

target: SpRvs167; experiment: as above
Method in brief: as §1

Row | Binder | SPOT peptide array binding signal intensity
12 | PSRRDSLSIPRAVDA | 1.33

target: SpSla1-D1-D2; experiment: as above
Method in brief: as §1

Row | Binder | SPOT peptide array binding signal intensity
13 | PSRRDSLSIPRAVDA | 2

target: SpSla1-D3; experiment: as above
Method in brief: as §1

Row | Binder | SPOT peptide array binding signal intensity
14 | PSRRDSLSIPRAVDA | 1

target: AgAbp1; experiment: as above
Method in brief: as §1

Row | Binder | SPOT peptide array binding signal intensity
15 | GTIARPLFLVVLFFI | ≤ 0

target: AgBbc1; experiment: as above
Method in brief: as §1

Row | Binder | SPOT peptide array binding signal intensity
16 | GTIARPLFLVVLFFI | 1.25

target: AgBem1-D1; experiment: as above
Method in brief: as §1

Row | Binder | SPOT peptide array binding signal intensity
17 | GTIARPLFLVVLFFI | 33

target: AgBzz1-D1; experiment: as above
Method in brief: as §1

Row | Binder | SPOT peptide array binding signal intensity
18 | GTIARPLFLVVLFFI | 18

target: AgBzz1-D2; experiment: as above
Method in brief: as §1

Row | Binder | SPOT peptide array binding signal intensity
19 | GTIARPLFLVVLFFI | 13.5

target: AgCyk3; experiment: as above
Method in brief: as §1

Row | Binder | SPOT peptide array binding signal intensity
20 | GTIARPLFLVVLFFI | 8

target: AgFus1; experiment: as above
Method in brief: as §1

Row | Binder | SPOT peptide array binding signal intensity
21 | GTIARPLFLVVLFFI | 1900

target: AgHof1; experiment: as above
Method in brief: as §1

Row | Binder | SPOT peptide array binding signal intensity
22 | GTIARPLFLVVLFFI | 0.75

target: AgHse1; experiment: as above
Method in brief: as §1

Row | Binder | SPOT peptide array binding signal intensity
23 | GTIARPLFLVVLFFI | 428

target: AgLsb1; experiment: as above
Method in brief: as §1

Row | Binder | SPOT peptide array binding signal intensity
24 | GTIARPLFLVVLFFI | ≤ 0

target: AgLsb4; experiment: as above
Method in brief: as §1

Row | Binder | SPOT peptide array binding signal intensity
25 | GTIARPLFLVVLFFI | 580

target: AgMyo5; experiment: as above
Method in brief: as §1

Row | Binder | SPOT peptide array binding signal intensity
26 | GTIARPLFLVVLFFI | 0.5

target: AgNbp2; experiment: as above
Method in brief: as §1

Row | Binder | SPOT peptide array binding signal intensity
27 | GTIARPLFLVVLFFI | 57

target: AgRvs167; experiment: as above
Method in brief: as §1

Row | Binder | SPOT peptide array binding signal intensity
28 | GTIARPLFLVVLFFI | 1.33

target: AgSho1; experiment: as above
Method in brief: as §1

Row | Binder | SPOT peptide array binding signal intensity
29 | GTIARPLFLVVLFFI | 338

target: AgSla1-D1-D2; experiment: as above
Method in brief: as §1

Row | Binder | SPOT peptide array binding signal intensity
30 | GTIARPLFLVVLFFI | ≤ 0

target: AgSla1-D3; experiment: as above
Method in brief: as §1

Row | Binder | SPOT peptide array binding signal intensity
31 | GTIARPLFLVVLFFI | 1.75

target: CaAbp1-D1; experiment: as above
Method in brief: as §1

Row | Binder | SPOT peptide array binding signal intensity
32 | GTIARPLFLVVLFFI | 56.5

target: CaAbp1-D2; experiment: as above
Method in brief: as §1

Row | Binder | SPOT peptide array binding signal intensity
33 | GTIARPLFLVVLFFI | 28.5

target: CaBbc1; experiment: as above
Method in brief: as §1

Row | Binder | SPOT peptide array binding signal intensity
34 | GTIARPLFLVVLFFI | 2

target: CaBem1-D1; experiment: as above
Method in brief: as §1

Row | Binder | SPOT peptide array binding signal intensity
35 | GTIARPLFLVVLFFI | 15.5

target: CaBzz1-D1; experiment: as above
Method in brief: as §1

Row | Binder | SPOT peptide array binding signal intensity
36 | GTIARPLFLVVLFFI | 88

target: CaBzz1-D2; experiment: as above
Method in brief: as §1

Row | Binder | SPOT peptide array binding signal intensity
37 | GTIARPLFLVVLFFI | 23.5

target: CaCyk3; experiment: as above
Method in brief: as §1

Row | Binder | SPOT peptide array binding signal intensity
38 | GTIARPLFLVVLFFI | 10

target: CaFus1; experiment: as above
Method in brief: as §1

Row | Binder | SPOT peptide array binding signal intensity
39 | GTIARPLFLVVLFFI | 3640

target: CaHof1; experiment: as above
Method in brief: as §1

Row | Binder | SPOT peptide array binding signal intensity
40 | GTIARPLFLVVLFFI | 16.5

target: CaHse1; experiment: as above
Method in brief: as §1

Row | Binder | SPOT peptide array binding signal intensity
41 | GTIARPLFLVVLFFI | 126

target: CaLsb1; experiment: as above
Method in brief: as §1

Row | Binder | SPOT peptide array binding signal intensity
42 | GTIARPLFLVVLFFI | 1.25

target: CaLsb4; experiment: as above
Method in brief: as §1

Row | Binder | SPOT peptide array binding signal intensity
43 | GTIARPLFLVVLFFI | ≤ 0

target: CaMyo5; experiment: as above
Method in brief: as §1

Row | Binder | SPOT peptide array binding signal intensity
44 | GTIARPLFLVVLFFI | 4.5
